Inhibition data for 97 molecules are collected here from PubChem BioAssay AID693 (University of Pittsburgh Molecular Library Screening Center, 2007).

Screen size: about 97,000 compounds; about 130 (0.13%) were called active. This excerpt belongs to a sample that is enriched for actives. Values without a mark were called inactive. Cut-off read from the data, not from the text of the source: active = inhibition above about 34% (passing the limit was not always enough); inactive = the rest.

The inhibition is the change of the read-out against control, counted positive when it falls.

The target of this assay is Serine/threonine-protein kinase PLK1 (Homo sapiens) (UniProt P53350). The assay can be described thus: blockers of phosphopeptide binding to Plk1 PBD – biochemical, fluorescence polarization, primary screen (AID 693). To be noted: active compounds read high,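 tested at about 20 µM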. (Polarisation of emitted light reports the rotation of a fluorescent probe.)
Serine/threonine-protein kinase PLK1 (Homo sapiens), sequence (P53350 whole entry, looked up): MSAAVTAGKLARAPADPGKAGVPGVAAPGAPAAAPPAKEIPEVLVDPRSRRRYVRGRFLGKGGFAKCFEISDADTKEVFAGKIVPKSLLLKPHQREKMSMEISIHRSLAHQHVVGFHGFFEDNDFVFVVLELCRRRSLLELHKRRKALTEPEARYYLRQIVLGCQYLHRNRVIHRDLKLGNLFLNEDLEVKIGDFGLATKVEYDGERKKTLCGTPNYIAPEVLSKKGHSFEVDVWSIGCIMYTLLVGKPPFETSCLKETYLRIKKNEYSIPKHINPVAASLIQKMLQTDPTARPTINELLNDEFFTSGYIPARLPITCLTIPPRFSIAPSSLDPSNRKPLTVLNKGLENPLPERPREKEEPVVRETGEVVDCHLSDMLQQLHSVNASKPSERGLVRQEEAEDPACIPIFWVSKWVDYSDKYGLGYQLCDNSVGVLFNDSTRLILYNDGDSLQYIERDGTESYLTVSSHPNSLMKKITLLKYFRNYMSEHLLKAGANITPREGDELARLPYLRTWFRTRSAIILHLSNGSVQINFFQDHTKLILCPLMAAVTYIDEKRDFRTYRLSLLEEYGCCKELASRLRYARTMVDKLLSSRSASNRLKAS
As to `Cn1c(=O)n(C)c2cc(/C=N/NC(=O)c3cccc(Br)c3)ccc21`, the inhibition was -16.4%.
As to `CCCn1nnnc1NC(=O)COc1ccc(Cl)cc1C`, the inhibition is 12.8%.
Consider `CCOC(=O)c1cc2n(c1C)-c1ccccc1C2=O`, for which the inhibition was -27.7%.
Regarding `Cc1ccc(C2NC(=S)NC3=C2N2CCC3CC2)cc1` (configuration not stated), the inhibition was 3.93%.
Consider `O=C(COc1ccc(Cl)cc1)NCCC1=CCCCC1`, for which the inhibition was 14.2%.
To `CCNc1nc(NC(C)C)nc(OCCOC(=O)c2ccccc2)n1` belongs -7.64%.
On to `O=C(CCn1c(SCC(=O)c2ccccc2)nc2ccccc2c1=O)NCc1ccc(F)cc1`, for which the inhibition was 4.81%.
For the molecule `CN(CC(=O)Nc1cccc2c1CCCC2)S(=O)(=O)c1ccc(Cl)cc1`, the inhibition was -30%.
Then `COc1ccc(CN(CC(=O)NC2CCCC2)C(=O)CCC(=O)Nc2cc(C)on2)cc1`, with 4.15%; and `O=[N+]([O-])c1cccc(-c2nnc3c4ccccc4c4ccccc4n23)c1`, with -7.67%; and `Cc1cccc(N(C(=O)c2ccc(CN3CCOCC3)o2)C(C(=O)NC2CCCCC2)c2ccc(F)cc2)c1` (configuration not stated), with 10.4%.
Then `O=C(Nc1ccc2sc3ccccc3c(=O)c2c1)c1ccccc1Cl`, with 6.33%.
As to `CC(=NCc1ccco1)c1c(C(F)(F)F)[nH]n(-c2nc3ccccc3s2)c1=O`, the inhibition was 9.65%.
As for `CC(=O)c1sc(NC(=O)c2cccc3ccccc23)nc1C`, the inhibition is -23.4%.
To `O=c1c2ccccc2nnn1CSc1nnnn1-c1ccccc1` belongs -3.85%; to `O=C(CSCc1ccccc1Cl)NNC(=O)c1ccccc1`, -5.03%; to `Cc1ccc(NC(=O)COc2ccc(-n3ccnc3)cc2)cc1Cl`, 2%.
Turning to `O=C(N/N=C/c1ccc(O)cc1)/C(=C/c1ccc([N+](=O)[O-])cc1)NC(=O)c1ccccc1`, the inhibition was -6.05%.
To `CCOC(=O)C1(S(=O)(=O)c2ccc(Cl)cc2)CCN(Cc2ccccc2)CC1` belongs -3.07%; to `CC(C)(C)C(=O)Nc1ccc(C(=O)N/N=C/c2ccccc2OC(=O)c2ccc(Cl)cc2Cl)cc1`, 44.2%; to `O=C(N/N=C/c1ccsc1)c1cc(O)cc(O)c1`, -12.8%.
Regarding `CC1(C)CC(=O)C=C(NCCN2CCNCC2)C1`, the inhibition is -22%.
For `CCOC(=O)c1cc(C#N)c(N2CCCCC2)nc1-c1ccccc1`, the inhibition is 20%.
`CCCCNC(=O)c1onc(CSc2cccc(OC)c2)c1C(=O)O`: the inhibition is 25.6%.
As for `COc1ccccc1-c1nc(C#N)c(N2CCC(C(N)=O)CC2)o1`, the inhibition was 33.2%.
On to `COc1cc(C(=O)N2CCN(C/C=C/c3ccccc3)CC2)cc(OC)c1C`, for which the inhibition is -11.1%.
As to `CC(=O)NS(=O)(=O)c1ccc(NC(=O)/C=C/c2ccccc2Cl)cc1`, the inhibition was 18.9%.
Turning to `O=C(c1ccc(Cl)cc1)c1cnc(Nc2ccccc2)s1`, the inhibition is -14.3%.
Regarding `N#CC1=C(N)N(c2ccc(F)cc2)C(=O)C1`, the inhibition was 5.37%.
Turning to `Cc1cc(C)c(S(=O)(=O)NCC2CCC(C(=O)NCc3ccc4c(c3)OCO4)CC2)c(C)c1` (configuration not stated), the inhibition was -7.41%.
`CN1CC(c2ccccc2)C2(COc3ccccc3C2=O)C12C(=O)Nc1ccccc12` (configuration not stated): the inhibition was 5%.
For the molecule `C/C(=N\NS(=O)(=O)c1cccc([N+](=O)[O-])c1)c1cc2ccccc2o1`, the inhibition was 22%.
For `COC(=O)c1ccc(OCC(=O)NC(C)(C)C)cc1`, the inhibition was 5.58%.
With `CC1(C)CC(CC(=O)O)C(=O)O1` (configuration not stated), the inhibition is -18.7%.
Then `O=C(CCN1CCc2ccccc2C(O)(c2ccccc2)C1)c1ccc2c(c1)OCCO2` (configuration not stated), with 16.3%.
`CCC(C)(C)c1ccc(Oc2ccc(NC(=O)COC(=O)C3=COCCO3)cc2)cc1`: the inhibition is 1.77%.
Consider `O=c1c2ccccc2nc2n1C(CSc1ccc(Cl)cc1)CN2` (configuration not stated), for which the inhibition is 23.7%.
On to `O=S(=O)(NCC1OCCc2ccccc21)c1ccccc1` (configuration not stated), for which the inhibition was -4.11%.
`O=C(COC(=O)c1ccccc1SCC(=O)NC1CCCCC1)NC1CCCCC1`: the inhibition is 45.4%.
For the molecule `O=C(NC1CCCCC1)c1cc([N+](=O)[O-])ccc1N1CCOCC1`, the inhibition is 22%.
On to `COc1ccc(NC(=O)Cn2c(=O)n(Cc3ccco3)c(=O)c3ccccc32)cc1`, for which the inhibition was 10.4%.
In the case of `O=C(NCCc1ccccc1)/C(=C\c1ccc([N+](=O)[O-])cc1)NC(=O)c1ccccc1`, the inhibition is 55.4% (active).
To `COc1ccc(C2CC(=O)Nc3cc(C)c(C)cc32)c(OC)c1OC` (configuration not stated) belongs 3.42%.
With `CC(C)(C)NC(=O)Cn1cnc([N+](=O)[O-])n1`, the inhibition was -13.3%.
`CN(C)c1ccnc(Oc2ccc(F)cc2)c1C#N`: the inhibition was -3.95%.
As to `COc1ccc(Nc2oc(-c3ccccc3Cl)nc2C#N)cc1`, the inhibition was 42.4% (active).
For the molecule `COc1ccc(S(=O)(=O)NCc2ccc(C(=O)N(C)Cc3ccco3)cc2)cc1`, the inhibition was -4.97%.
To `Oc1ccc2ccc3cccc[n+]3c2c1` belongs 61.2% (active); to `Cc1ccc(Cl)cc1NC(=O)COC(=O)C1CCCCC1`, -19.8%; to `Cc1cc2nnc(SCC(=O)N3CCN(c4ccccc4)CC3)n2c(N)n1`, -15.4%.
Take `COCCCn1c(SCc2cccc(OC)c2)nc2cc(OC)c(OC)cc2c1=N`: the inhibition is -12.2%.
With `CCCC(C)C(=O)Nc1ccc(NC(C)=O)cc1` (configuration not stated), the inhibition was -14.8%.
Consider `CC(=O)Nc1ccccc1OC(=O)N1CCOCC1`, for which the inhibition is 7.14%.
As for `N#C/C(=C(\O)CCl)c1nnc2n1CCCCC2`, the inhibition is -0.62%.
For the molecule `Cc1noc(C)c1C(=O)N1CCOCC1`, the inhibition is -11%.
For the molecule `O=C1/C(=C\Nc2ccccc2)CCN1c1ncccn1`, the inhibition was 13.5%.
With `COc1ccccc1OCc1nc2ccccc2s1`, the inhibition is 7.18%.
For `Cc1cccc(COc2ccccc2/C=N/Nc2ccc([N+](=O)[O-])cc2)c1`, the inhibition is 0.38%.
Then `Cc1nc2ccccc2c(-c2ccccc2)c1C(=O)c1ccccc1`, with -0.63%; and `CCOC(=O)c1sc2nc(SC)nc(-c3ccccc3)c2c1N`, with -9.12%.
As for `COc1ccc(C2=NOC3(CC(=O)N(c4ccc(C)cc4)C3=O)C2)cc1` (configuration not stated), the inhibition is 13.3%.
For `C/C(=N\NC(=O)Cc1ccc(Cl)cc1)c1ccccn1`, the inhibition is 4.4%.
With `CCc1ccc2nc3sc(C(=O)Nc4nnc(CC)s4)c(N)c3cc2c1`, the inhibition was -67.7%.
For `Cc1ccc2[nH]c(=O)c(CN(CCCN(C)C)C(=O)Nc3cccc(Cl)c3)cc2c1`, the inhibition was 3.64%.
Turning to `CC(C)(C)NS(=O)(=O)CC12CCC(CC1=O)C2(C)C` (configuration not stated), the inhibition was -2.53%.
As for `O=C(NCCCN1CCOCC1)c1cnn2c(-c3ccccc3)cc(-c3ccccc3)nc12`, the inhibition is -14.2%.
For `CCOc1cc(CNCCN(C)C)c(Cl)cc1OCC(=O)NCCc1ccccc1`, the inhibition was 9.84%.
Then `COc1ccc(OC)c(-n2nnnc2SCC(=O)Nc2cc(C)ccc2OC)c1`, with -6.45%; and `O=C(CNS(=O)(=O)c1ccc(Br)s1)N1CCN(C(=O)c2ccco2)CC1`, with -13%; and `COc1ccc(S(=O)(=O)Nc2ccc3oc(C)c(C(C)=O)c3c2)cc1`, with -17.3%.
Then `COc1ccc(CCNC(=S)NC(=O)/C=C/c2ccc(C)cc2)cc1OC`, with -11.8%.
`CCOc1cc2[nH]c(=S)n(CCN3CCCCC3C)c(=O)c2cc1OCC` (configuration not stated): the inhibition was -2%.
To `COc1cc(/C=N\NC(=O)CNC(=O)c2cccc([N+](=O)[O-])c2)ccc1O` belongs -17.4%; to `CCOC(=O)N1CCN(C(=O)COc2ccc(Cl)cc2C)CC1`, -13.2%; to `CC(=O)Nc1ccc(OCC(O)CN2CCN(c3ccccc3Cl)CC2)cc1` (configuration not stated), -14%.
Then `CC(=O)NC1(c2cccc(F)c2)CCN(CC(=O)NC(C)C)CC1`, with 15.8%; and `CCC(c1nnnn1C(C)(C)C)N(Cc1cc2cccc(C)c2n2nnnc12)C1CCCC1` (configuration not stated), with -13.2%; and `COc1ccc(NC(=O)Cn2c(-c3ccc(OC)cc3)cn(-c3ccc(C)cc3)c2=O)cc1`, with 4.16%.
On to `O=C1CCN(C(=O)Nc2ccccc2)N1`, for which the inhibition is 11.2%.
Consider `CC(C)OC(=O)CN1C(=O)C(=O)c2ccccc21`, for which the inhibition is -13.6%.
For the molecule `CCC(=O)c1c[nH]c(C(=O)NCC2CCCO2)c1` (configuration not stated), the inhibition is 8.77%.
To `COC(=O)c1ccccc1NC(=O)Cc1ccccc1OC` belongs 12.5%; to `COc1cc(OC)c(/C=N/NC(=O)c2ccc([N+](=O)[O-])cc2)cc1Br`, -6.93%; to `Cc1cc(NC(=O)/C=C/C(=O)N(c2ccccc2C)C(C(=O)NC2CCCC2)c2ccc(F)cc2)no1` (configuration not stated), -15.6%.
`COc1ccc(C)cc1NC(=O)CCC(=O)Nc1nnc(C(F)(F)F)s1`: the inhibition was 19%.
With `COc1ccc(C(=O)Nc2nc(-c3ccc(OC)cc3)c(-c3ccc([N+](=O)[O-])cc3)s2)cc1`, the inhibition is -2.13%.
To `CNC(=O)/C(=C\C=C\c1ccccc1)NC(=O)c1ccc([N+](=O)[O-])cc1` belongs -9.26%; to `O=C(CSCc1ccc(Cl)cc1)N1CCN(Cc2ccc3c(c2)OCO3)CC1`, -16.3%.
For the molecule `COc1cc(C(=S)N2CCOCC2)cc(OC)c1OC(=O)c1cc([N+](=O)[O-])cc([N+](=O)[O-])c1`, the inhibition is -2.97%.
`Cc1nc2cc(NC(=O)NCc3ccccc3)ccc2o1`: the inhibition was -8.52%.
On to `COc1ccccc1C(=O)Nc1ccc(NC(=O)c2ccco2)c(C)c1`, for which the inhibition was -21.6%.
For the molecule `Cc1ccc(S(=O)(=O)N(c2cccc(C)c2)C2CCS(=O)(=O)C2)cc1` (configuration not stated), the inhibition was -7%.
Then `COc1ccc(-c2nnc(SCC(=O)c3ccc4c(c3)OCCO4)o2)cc1`, with -3.12%; and `CC1(C)CC(=O)C=C(NCc2ccncc2)C1`, with 41.4% (active); and `Cc1nnc(NC(=O)Cn2c(=O)sc3ccccc32)s1`, with 12.9%.
For `Cc1ccccc1NC(=S)Nc1cccc([N+](=O)[O-])c1`, the inhibition is 34.5%.
`CC1CCC(N2CC(=O)N(Cc3ccc4c(c3)OCO4)C(c3ccc(F)cc3)C2=O)CC1` (configuration not stated): the inhibition was -19%.
